Myeloid diff 2: compounds promoting myeloid differentiation; AID 624256; ER-HoxA9 myeloid progenitors, lysozyme-GFP differentiation, flow cytometry; actives 1% (n = 360,000); calls only at 10 µM;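 active = normalized GFP-positive differentiation at or above the plate's own cutoff, the solvent-only control mean plus 3 SD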;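 note: cells exposed to compound for four days before flow analysis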
NadD block: NadD (S. aureus) enzyme inhibition. actives 0.78% (n = 360,000). inhibition, % at 20 µM. purified NadD enzyme, colorimetric absorbance read-out; in the data active = inhibition above about 26%
CRFR2-BP antag: antagonists of CRF-binding protein/CRF-R2 receptor complex | HEK293 CRF-R2/CRF-BP, CRF-induced calcium fluorescence | inhibition, % at 11.8 µM | actives 0.59% (n = 350,000);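 active = inhibition of the ligand-induced calcium signal above about 50% at the single tested concentration, limit read from the data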
CendR NRP1 mod: modulators of CendR peptide binding to human neuropilin-1 | O14786 | FAM-RPARPAR peptide binding to NRP-1, fluorescence polarization | inhibition, % at 25 µM | actives 0.85% (n = 360,000);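 active = inhibition or corrected inhibition above about 18%, plus a signal ratio from 0.5 to 1.5, limit read from the data, passing the limit was not always enough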
FAS TE block: FAS thioesterase (human) inhibition. P49327. actives 0.67% (n = 360,000). AID 602261. recombinant FAS-TE, OMFH fluorogenic substrate, fluorescence endpoint. inhibition, % at 15 µM;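 active = compounds whose normalised, plate-corrected inhibition of enzyme fluorescence in the single-dose primary screen is 50% or more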;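 note: 0% = DMSO with enzyme and 100% = substrate without enzyme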
* = called active by the depositor; i = inactive; x = not tested or not shown; + = active, no number. Most compounds without a hit are left out; they make up all but 3.6% or so of the library.

SMILES	Myeloid diff 2	NadD block	CRFR2-BP antag	CendR NRP1 mod	FAS TE block
Oc1cc(Cl)c(Cl)c(Cl)c1	i	3.3	55.1*	11.6	3.6
Clc1cccc(N2Cc3cc(-c4ccccc4)ccc3-n3nncc3C2)c1	i	33.1*	x	-130.1	27.1
C[n+]1c(-c2ccccc2)c2cc(N)ccc2c2ccc(N)cc21	+	19.3	-26.5	55.9*	0.2
O=C(O)c1cccc2c1NC(c1cccc([N+](=O)[O-])c1)C1CC(Sc3ccccc3[N+](=O)[O-])C(Cl)C21 (configuration not stated)	x	59.9*	18.9	-49.3	-112.9
CC(NCc1cccc(Cl)c1Cl)C(O)c1ccccc1 (configuration not stated)	i	-10.9	-29.1	-8.9	5.9
Clc1cccc(N2CCNCC2)c1Cl	i	-1.1	-34.3	5.8	-8.7
CCC(C)N1C(=O)/C(=C/c2ccc3c(c2)CCN3CCCCl)C(=O)NC1=S (configuration not stated)	i	39.7*	16.9	-78.9	2.0
CCCCn1c(O)c(C(CC)=NCCc2ccccc2)c(=O)[nH]c1=O	i	-3.3	-26.1	-8.7	4.3
O=c1[nH]c(CN2CC=C(c3ccccc3)CC2)nc2cc(C(F)(F)F)ccc12	+	15.4	-2.8	-44.5	-0.2
COC(=O)C1=C(c2ccc(F)cc2OCc2ccccc2)C[C@@H]2CC[C@H]1N2C(=O)NCCNC(C)=O	i	0.9	2.5	30.3*	-11.3
COc1ccccc1N1C(=O)CC(=O)NC1=O	i	2.7	-7.4	12.0	-6.6
COC(=O)C1=C(c2ccccc2OCc2ccccc2)C[C@@H]2CC[C@H]1N2C(=O)NC1CCN(Cc2ccccc2)CC1	+	2.6	-2.5	-0.9	-5.0
O=C(O)CCCc1ccc(N(CCCl)CCCl)cc1	i	-3.0	6.6	6.7	-2.1
CN1CCc2cc3c(c4c2C1Cc1ccccc1-4)OCO3 (configuration not stated)	i	8.7	7.3	51.3*	3.2
C[C@]1(O)CCC2C3CC[C@H]4C[C@@H](OC(=O)[C@@H](N)CCCCN)CC[C@]4(C)C3CC[C@@]21C (some centres not stated)	i	-7.4	-38.0	-4.9	-7.7
Cc1ccc2c(CN3CC=C(c4ccccc4)CC3)cc(=O)oc2c1C	i	4.5	7.8	-10.3	2.5
CCN(CC)C(=O)c1ccc(NC(=O)c2cc(S(=O)(=O)N3CCCCCC3)ccc2OC)cc1	i	5.0	-1.5	0.7	4.8
CCc1ccc(NC(=O)C(C)OC(=O)c2c(C)nn(Cc3ccccc3)c2Cl)cc1 (configuration not stated)	i	-15.9	-37.4	-4.1	26.9
O=[N+]([O-])c1cccc(C2N3CCCN23)c1 (configuration not stated)	i	-2.1	-14.2	2.1	-9.9
COc1ccc(OC(=O)N(C)C[C@@H]2OCc3ccccc3-c3c(n(C)c4ccccc34)C(=O)N([C@H](C)CO)C[C@@H]2C)cc1	i	-7.3	-17.9	-5.9	7.0
CCC1CN1P(=O)(N1CCCC1)N1CC1CC (configuration not stated)	i	-6.4	-13.9	-5.5	-6.0
CCN(CC)C(=O)c1ccc2c(c1)C1C=CCC1C(C(=O)O)N2 (configuration not stated)	i	18.6	-1.7	44.8*	-4.8
CCCCn1c(O)c(C(=O)/C=C/c2c[nH]c3ccccc23)c(=O)[nH]c1=O	+	9.8	-100.5	130.0	-8.5
COC(=O)C1=C(c2cccc(C#N)c2)C[C@@H]2CC[C@H]1N2C(=O)NCCc1ccccc1	i	-6.5	10.8	26.3*	-5.1
S=C(N1CCCCCC1)N1CC1	i	0.8	-9.6	-1.4	-5.5
SMILES	Myeloid diff 2	NadD block	CRFR2-BP antag	CendR NRP1 mod	FAS TE block
CCCCCc1nc2c(c(=O)c3ccccc3n2C)c(=O)n1C1CCCCCC1	+	22.6	-199.0	-20.2	11.8
CCC1(CC)C(=O)N(Cc2ccccc2)C(=O)N(Cc2ccccc2)C1=O	i	-5.5	86.6*	2.8	23.4
CCOC(=O)C(O)(c1ccc(NC(=O)NC)cc1)C(F)(F)F (configuration not stated)	i	-1.7	2.5	1.4	-2.5
CCN(CC)C(=O)c1ccc(N(Cc2ccccc2)S(C)(=O)=O)cc1	i	0.5	7.1	7.9	-2.8
CCCCn1c(=O)c(C=Nc2cc([N+](=O)[O-])ccc2OC)c(O)n(CCCCl)c1=O	i	-2.7	3.1	-35.9	39.7
Clc1ccc(CCC(Cn2ccnc2)Sc2c(Cl)cccc2Cl)cc1 (configuration not stated)	i	20.0	-4.0	-0.4	23.9
O=C1c2cccc(N3CCNCC3)c2C2CCCCN12 (configuration not stated)	i	-4.2	x	20.8*	-8.9
CC12CCC3c4ccc(OP(=O)(N5CC5)N5CC5)cc4CCC3C1CCC2=O (configuration not stated)	i	1.3	-12.2	26.3*	-6.5
Oc1cc(Cl)c(Cl)c(Cl)c1Cl	i	-3.7	30.1	0.6	5.7
CN(C)C(CNC(=O)Cc1c(Cl)cccc1Cl)c1ccccc1 (configuration not stated)	i	-2.9	-4.0	26.4*	-7.2
CCN(CC)C(=O)c1ccc2c(c1)C1C(Cl)C(Sc3ccccc3[N+](=O)[O-])CC1C(C(=O)O)N2 (configuration not stated)	i	21.0	-0.8	46.5*	15.7
COc1ccc2c3c([nH]c2c1)C(C)NCC3 (configuration not stated)	+	14.5	-4.5	-121.1	-9.6
COc1ccc(OC(=O)N(C)C)c(CN(C)C)c1	i	-6.6	15.3	27.0*	-2.3
O=C1NCN(c2ccccc2)C12CCN(C(c1ccnc3ccccc13)c1nnnn1Cc1ccccc1)CC2 (configuration not stated)	i	4.8	x	7.1	7.1
O=C1NC(=S)SC1=Cc1ccc(N(CCCl)CCCl)cc1	+	12.5	-100.1	144.1	-128.3
O=C(O)c1ccc2c(c1)C1C(Cl)C(Sc3ccccc3[N+](=O)[O-])CC1C(c1cccc([N+](=O)[O-])c1)N2 (configuration not stated)	i	32.9*	17.8	17.3	-82.0
COC(=O)C1=C(c2c(C)noc2C)C[C@@H]2CC[C@H]1N2C(=O)N1CCC(O)(c2ccc(Cl)cc2)CC1	i	-0.3	2.0	-8.5	-7.6
O=c1[nH]c(CN2CC=C(c3ccccc3)CC2)nc2scc(-c3ccccc3)c12	+	21.5	5.1	-57.8	-1.3
Cn1cccc1/C=C1/C(=O)NC(=S)N(Cc2ccc(F)cc2)C1=O	i	45.2*	-27.3	-13.4	6.1
O=C(c1cc(F)ccc1F)C1CCCN(Cc2ccc3nonc3c2)C1 (configuration not stated)	i	-8.7	19.1	-5.0	23.5
O=C1NC(=O)N(Cc2cccs2)C(=O)/C1=C/c1ccc(N2CCOCC2)cc1	x	7.0	-23.4	-13.0	-2.5
COc1ccc(C(=O)C(C)(C)NO)cc1	i	-1.9	7.6	29.1*	-1.5
Cc1ccc(-n2c(=O)[nH]c3ccccc3c2=O)cc1[N+](=O)[O-]	i	6.6	x	2.4	11.4
